Shown is part of a subset that was picked to be rich in hits.
CHX counter – affects cycloheximide protein synthesis inhibition readout, counter-screen | cell reporter, cycloheximide protein synthesis inhibition counterscreen | max response, % | 300,000 compounds, 12% hits; in the data active = max response mostly above about 13%, no sharp cut-off; inactive = mostly below about 14%; also: read at 38.3 µM for the half of the compounds with a filed dose; 0% is about no effect
Shiga inhibitor – Shiga toxin inhibition; AID 2315; 290,000 compounds, 9.2% hits; Vero cells, Shiga toxin protein synthesis inhibition reporter; inhibition, % at 38.7 µM; in the data active = inhibition mostly above about 28%, no sharp cut-off; inactive = mostly below about 43%; also: 0% is about no effect
Lassa entry inh – inhibitors of Lassa virus binding or cell entry; Lassa virus pseudotype entry inhibition, cell reporter; Potency, µM (series often up to 37.9 µM), inactives show at the top dose activity change, negative = inhibition, most hits filed as inhibitors; 300,000 compounds, 1.2% hits; AID 540256; calls by dose curve; tested in HEK293 cells; also: potency is read from the fitted curve at half-maximal effect; % is scaled to controls: 0 for no effect and ±100 for the full control effect; nearly all actives have a fitted effect of over 50% in size
AMA1-RON2 inh – disrupts binding of P. falciparum AMA1 to RON2; 360,000 compounds, 0.2% hits; AlphaScreen AMA1-biotinylated RON2 peptide binding; Potency, µM (top dose mostly 58.2 µM), without a hit: at the highest dose activity change, negative = inhibition, most hits filed as inhibitors; active = well fitted inhibition curve with a large enough effect; inconclusive = small, poorly fitted or top-dose-only effect; inactive = no such curve, though single readings can be large or run the other way;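 also: potency is read from the fitted curve at half-maximal effect; 0% = vehicle wells and -100% = peptide control; nearly all actives have a fitted effect of over 45% in size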
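AMA1 (3D7) with his tag at 25 nM final met compounds first, then biotinylated RON2 peptide at 25 nM; detection used donor plus acceptor beads, 10 µg/mL apiece, read by AlphaScreen after 30 min at room temperature.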
MARV entry inh – blocks Marburg virus binding to or entry into cells; Marburg virus pseudotyped entry inhibition, cell reporter; Potency, µM (series often up to 37.8 µM), without a hit: top-dose activity change, negative = inhibition, hits mostly inhibitors; 300,000 compounds, 1.8% hits; calls by dose curve; tested in HEK293 cells; also: potency is read from the fitted curve at half-maximal effect; % is scaled to controls: 0 for no effect and ±100 for the full control effect
The depositor's hits bear a star; ? = inconclusive; . = no result shown; ! = a repeat was not active; [ ] = remark or other dose.

SMILES	CHX counter	Shiga inhibitor	Lassa entry inh	AMA1-RON2 inh	MARV entry inh
O=C(c1noc2c1CCc1ccccc1-2)N1CCCc2ccccc21	20.6*	18.9	3.4%	14.0%	?
Cc1c(OCC(=O)N(C)c2ccccc2)ccc2c3c(c(=O)oc12)CCC3	23.5*	74.5*	-22.1%[46.1 µM]	-8.5%	-21.1%[46.1 µM]
CN(C)S(=O)(=O)c1ccc(-c2csc(-c3cccnc3)n2)cc1	19.4	20.6	16.2%	-6.0%	-1.6%[46.1 µM]
CC1(C)CC(=O)c2sc(NS(=O)(=O)Cc3ccccc3)nc2C1	26.8*	41.3*	26.1%	-5.0%	11.7%
Cc1ccc(NC2=C(Cl)C(=O)c3ccccc3C2=O)cc1	24.8*	70.2*	12.6µM*	-23.3%	?
CCN(CCCNC(=O)Cn1ncc2c3ccccc3n(C)c2c1=O)c1cccc(C)c1	.	.	23.9%[46.1 µM]	.	-14.4%[46.1 µM]
Cc1ccccc1Nc1nc2ccccc2s1	66.4*	135.1*	?	6.9%	?
[O-][N+]1=c2ccc(Nc3ccccc3)cc2=NC12CCCCC2	50.8*	88.8*	?	?	2.24µM*
CN(N=Nc1ccc([N+](=O)[O-])cc1)c1ccccc1	68.2*	54.5*	20.2%	?	?
Cc1ccsc1C(=O)Nc1ccc(F)c([N+](=O)[O-])c1	34.9*	52.8*	?	-9.2%	7.4%
Cc1cc2c(cc1C)NC(CC(=O)Nc1ccccc1SC(F)(F)F)C(=O)N2 (stereo not given)	.	.	22.8%[46.1 µM]	.	-19.9%[46.1 µM]
[N-]=[N+]=CC(=O)C(c1ccccc1)(c1ccccc1)c1ccccc1	-2.3	4.6	5.1%	-16.6%	-14.3%[14.2 µM]
O=C(CN1C(=O)c2ccccc2C1=O)c1ccccc1	20.0	36.1	-0.5%	11.5%	-5.8%
CCOC(=O)c1cc(S(=O)(=O)N2CCN(c3ccc(F)cc3)CC2)[nH]n1	.	.	-2.8%[46.1 µM]	.	.
Cc1ccc(CCNC(=O)c2ccc3[nH]c(C)c(C)c3c2)cc1	.	.	-16.6%[46.1 µM]	.	.
CCCc1cc(=O)n2[nH]c(-c3ccc(Br)cc3)cc2n1	37.8*	14.1*	-2.6%	-4.2%	?
COc1ccc(OC)c(CCNC(=O)c2cc3c(=O)n(C)c4ccccc4c3n2C)c1	.	.	?	.	12.8%[46.1 µM]
Cn1cnc2cc(NC(=O)c3ccc(Cl)cc3)ccc21	27.0*	55.1*	.	7.2%	.
CC1=CC2=NC(=O)/C(=C/c3cccs3)C(=N)N2O1	-0.9	-13.9	-1.4%	-3.1%	-7.1%[46.1 µM]
NC1=NC(=O)/C(=C\c2ccc(-c3ccc(Cl)cc3)o2)S1	13.0*	30.4*	.	4.8%	.
Cc1c(C(=O)Nc2ccccc2[N+](=O)[O-])csc1-c1ccccc1	34.5*	96.9*	?	-23.2%[11.6 µM]	?
O=C(Oc1cccc([N+](=O)[O-])c1)c1cc(-c2ccccc2)nc2ccccc12	-0.6	-3.8	23.4%	-9.2%	13.6%
COc1ccc(-c2nnc(N(C)C(=O)c3cccnc3)s2)cc1	26.5*	46.5	14.8%	-19.6%	-1.5%
CC(C)c1ccc(OCc2nnc(SCC(=O)N3CCCCC3)o2)cc1	31.8*	26.5	?	1.4%	?
Clc1ccc(-c2nnc(-c3ccccc3)o2)cn1	11.3*	7.2	4.6%	40.2%	16.5%
SMILES	CHX counter	Shiga inhibitor	Lassa entry inh	AMA1-RON2 inh	MARV entry inh
COc1ccc(C(=C2C(=O)Nc3ccccc32)c2ccc(OC)cc2)cc1	4.7	-7.1	.	.	.
Cc1sc2ncnc(OCC(=O)Nc3ccc4c(c3)OCCO4)c2c1C	14.8	8.1	-1.6%	?	7.3%
O=C(N=c1nc2ccccn2s1)c1ccccc1	41.3*	151.6*	43.9%[14.3 µM]	0.5%	?
CCOc1ccc(-c2c(=O)n(OCc3ccccn3)c3ccccc3[n+]2[O-])cc1	17.1	50.5*	-4.6%	-27.4%	15.7%
CCOC(=O)c1sc(=S)n(C)c1NC(=O)c1ccc(C(C)(C)C)cc1	-1.7	-12.2	?	-13.3%	14.1µM*
COc1ccc(CCN2CC(C(=O)Nc3cc(F)ccc3F)CC2=O)cc1OC (stereo not given)	.	.	7.4%	49.2%	-2.8%[46.1 µM]
O=[N+]([O-])c1ccc(/C=N/NC(=S)Nc2ccccc2)o1	23.4*	48.3*	14.3%	24.7%	23.8%
CCOC(=O)c1c(C)c(C(=O)NCCc2ccccc2)c(C)n1C	40.3*	104.0*	.	-7.6%	.
CCCNC(=O)C[C@H]1C[C@H]2c3cc(NC(=O)Nc4ccc(F)cc4)ccc3O[C@H]2[C@@H](CO)O1	.	.	.	-1.2%	.
Cc1c(Cl)cccc1NC(=O)c1ccc2c(c1)CCN2S(=O)(=O)c1ccccc1	.	.	16.5%[46.1 µM]	.	10.7%[46.1 µM]
Cc1ccc(-c2nc(C=Nc3ccc(O)cc3)c(O)o2)cc1	43.9*	124.9*	-23.5%	0.0%	?
O=C(CN1CCCCCC1)Nc1ccc(Br)cc1	24.4*	40.1	20.8%[14.3 µM]	15.4%	-20.9%
CC(=O)Nc1ccc(N/C=C/C(=O)C(C)(C)C)cc1	17.7*	38.9*	18.9%[14.3 µM]	-0.9%	6.2%
O=C1C(Cl)=C(Nc2ccc(O)cc2)C(=O)c2ccccc21	22.7*	47.6*	4.47µM*	-3.1%	?
O=C(C1CCC(=O)N(C2CC2)C1)N1CCC(Oc2cccc(C(F)(F)F)c2)CC1 (stereo not given)	24.0*	16.9	.	-3.1%	.
O=C(c1cc2ccccc2o1)N1CCCCCC1	45.5*	61.9*	22.5%	19.2%	18.8%
O=C(Nc1cccc(-c2nc3ccccc3c(=O)o2)c1)c1ccccc1	12.4	-4.6	-12.5%	4.0%	0.4%[46.1 µM]
Cc1cc(C)cc(C(=O)NC(=S)Nc2ccc(Cc3ccncc3)cc2)c1	-1.3	-7.6	?	6.2%	?
CN(C)S(=O)(=O)c1ccc(Nc2ccc(-c3ccc4c(c3)OCCO4)nn2)cc1	-1.5	25.0	2.7%	-6.0%	21.5%
Oc1ccccc1C=NN=CC=Cc1ccccc1	.	.	-21.4%	14.0%	2.7%
CN(C)CCOC1c2ccccc2CCc2ccc3ccccc3c21 (stereo not given)	.	.	?	-9.6%	5.01µM*
COc1cccc2c1ncc1c(-c3ccc(C)cc3)nn(-c3cccc([N+](=O)[O-])c3)c12	.	.	22.3%[46.1 µM]	.	.
COCC(=O)Nc1ccc2c(c1)[C@@H]1C[C@H](CC(=O)OC)O[C@@H](CO)[C@@H]1O2	.	.	.	8.5%	.
COc1ccc2c(c1)CC(NC(=O)Nc1ccc(Br)c(C)c1)CO2 (stereo not given)	.	.	-12.9%[46.1 µM]	.	.
CCCCOc1ncnc2c1[nH]c1ccc(OC)cc12	56.1*	77.2*	-26.3%	-7.7%	?
SMILES	CHX counter	Shiga inhibitor	Lassa entry inh	AMA1-RON2 inh	MARV entry inh
C/C(=N\O)c1ccc2c3c([nH]c2c1)CCCC3	65.2*	19.9*	12.3%	-5.8%	-2.1%
CCC(=O)Oc1ccc2c(c1)O/C(=C\c1ccco1)C2=O	16.3*	43.5*	0.7%[46.1 µM]	-22.4%	9.5%[46.1 µM]
CCOC(=O)Cn1cc(/C=N/NC(=O)c2cc3ccccc3o2)c2ccccc21	25.7*	57.8	?	1.3%	14.9%
Cc1ccccc1Nc1nc(N)nc(CSCc2c(C)noc2C)n1	4.6	8.9	29.8%	12.2%	-2.3%
c1ccc(-c2noc(CN3CCN(c4ccccc4)CC3)n2)cc1	-2.4	-4.8	.	-11.3%	.
CC1(C)OC(=O)C(=NNc2ccc(Br)cc2)C(=O)O1	31.2*	115.2*	2.6%	-20.2%	2.2%
